Screens: PubChem, Broad Institute
CD40 NFkB inh – CD40 pathway inhibition in BL2 cells. BL2 NF-kB luciferase reporter, CD40L-induced, 4 h. inhibition, % at 10 µM. 83,000 compounds, 0.94% hits. AID 1053188;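 active means mean inhibition of at least 50% with a set share of replicates also reaching that level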
Large screens that a line does not name were inactive; [ ] = remark or other dose. Only a selection was taken, and hits are over-represented in it overall.

Cc1onc(-c2ccccc2)c1C(=O)OCC(=O)Nc1ccccc1	none
Cc1ccccc1-c1ccc(C2[C@@H]3CN(Cc4cccnc4)C[C@H]2N3)cc1 (stereo partly drawn)	none
OC(CN1CCCCC1)c1ccc(Br)cc1 (stereo not drawn)	none
O=C(c1ccncc1)N1C[C@H]2[C@@H](c3ccccc31)[C@@H](CO)N2Cc1ccccc1F	none
COC(=O)[C@H]1[C@H](CO)[C@H]2Cn3c(ccc(-c4cccnc4)c3=O)[C@H]2N1Cc1ccccc1F	none
C[C@H]1CN(C)C(=O)Cc2cc(NS(C)(=O)=O)ccc2O[C@H]1CN(C)S(C)(=O)=O	none
CN1[C@@H]2Cn3c(ccc(/C=C/c4ccccc4)c3=O)[C@H]1[C@@H](C(=O)NC1CCCC1)[C@@H]2CO	none
C[C@@H]1CN([C@H](C)CO)C(=O)Cc2cc(NS(=O)(=O)c3ccccc3)ccc2O[C@H]1CN(C)Cc1ccc(Cl)c(Cl)c1	none
CC(=NNC(=S)N1CCN(C2CCCCCC2)CC1)c1ccccn1	CD40 NFkB inh 51
CC(=O)Nc1ccc(C(=O)COC(=O)C2CC3CCCC(C2)C3=O)cc1 (stereo not drawn)	none
COc1cccc(-c2cn(CC[C@H]3CC[C@@H](NC(=O)CC4CC4)[C@H](CO)O3)nn2)c1	none
C[C@H](CO)N1C[C@H](C)[C@@H](CN(C)Cc2cccc(C(F)(F)F)c2)OCc2ccccc2-c2c(n(C)c3ccccc23)C1=O	CD40 NFkB inh 73[25 µM]
C[C@@H]1CN([C@H](C)CO)C(=O)c2c(c3ccccc3n2C)-c2ccccc2CO[C@@H]1CN(C)Cc1cccc(C(F)(F)F)c1	none
CN(C)C(=O)[C@@H]1[C@@H](CO)[C@@H]2Cn3c(ccc(-c4cncnc4)c3=O)[C@@H]2N1Cc1cc(F)ccc1F	none
Cc1ccc(C2(C)NC(=O)N(CC(=O)Nc3cccnc3Cl)C2=O)cc1 (stereo not drawn)	CD40 NFkB inh 26
O=C(/C=C/c1ccc([N+](=O)[O-])cc1)Nc1ncc([N+](=O)[O-])s1	CD40 NFkB inh 92
CC(C)NC(=O)N1C[C@@H]2C(c3ccccc3)[C@H](C1)N2CC(F)(F)F (stereo partly drawn)	none
COc1ccc(-c2ccc3n(c2=O)C[C@H]2[C@H](CO)[C@@H](C(=O)N(C)C)N(CC4CCOCC4)[C@@H]32)cc1	none
COc1ccccc1-c1ccc([C@@H]2[C@@H](CO)N(C(=O)C3CC3)[C@H]2C#N)cc1	none
CCCC(=O)Nc1ccc2c(c1)C(=O)N(C)C[C@@H](OC)[C@H](C)CN(C(=O)c1ccccn1)[C@@H](C)CO2	none
COc1ccc(-c2cccc(NC(=O)c3ccco3)c2)nn1	none
CC(=O)N1[C@@H]2c3ccc(-c4ccccc4)c(=O)n3C[C@H]1[C@H](CO)[C@H]2C(=O)NC1Cc2ccccc2C1	none
CN(C)c1ccc2c(c1)[C@@H]1C[C@@H](CC(=O)N3CCc4ccccc4C3)O[C@H](CO)[C@@H]1O2	none
O=C(c1ccncc1)N1C[C@@H]2N[C@H](C1)C2c1ccc(/C=C/c2ccccc2)cc1 (stereo partly drawn)	none
Cn1cnnc1SCc1ccc(F)c2ccccc12	none
O=C(O)[C@@H]1[C@@H](CO)[C@@H]2Cn3c(ccc(-c4ccc(F)cc4)c3=O)[C@@H]2N1C(=O)Nc1ccccc1	none
Cc1ccc(C(=O)Nc2nc(-c3ccco3)c(-c3ccco3)s2)o1	none
O=C(Cn1ncc(Cl)c(Cl)c1=O)NC1CCCCC1	CD40 NFkB inh 97
O=C(O/N=C(\c1ccccc1)c1ccccn1)c1cccc2ccccc12	none
COc1ccc(NC(=O)Nc2ccc3c(c2)C(=O)N([C@H](C)CO)C[C@@H](C)[C@@H](CN(C)Cc2ccc(C(F)(F)F)cc2)OCCCC[C@@H](C)O3)cc1	none
CN(C)C(=O)[C@H]1[C@H](CO)[C@H]2Cn3c(ccc(C4=CCCCC4)c3=O)[C@@H]1N2Cc1ccncc1	none
C[C@H](CO)N1C[C@H](C)[C@@H](CN(C)C(=O)Nc2cccc(C(F)(F)F)c2)OCc2ccccc2-c2c(n(C)c3ccccc23)C1=O	none
O=C(O)CC/C=C/CC1COC(c2ccccc2Cl)OC1c1ccccc1O (stereo not drawn)	none
CN(C)S(=O)(=O)c1ccc(NC=O)cc1	CD40 NFkB inh 27
Cc1ccc(CC(=O)Nc2ncc([N+](=O)[O-])s2)cc1	none
CC(=O)[C@H]1CCC2C3CC=C4C[C@@H](O)CC[C@]4(C)C3CC[C@@]21C (stereo partly drawn)	none
CC(C)NC(=O)N(C)C[C@H]1OCc2ccccc2-c2ccccc2C(=O)N([C@@H](C)CO)C[C@@H]1C	none
CC(C)[C@@H](C)NC(=O)N(C)C[C@H]1OCc2ccccc2-c2ccccc2C(=O)N([C@H](C)CO)C[C@H]1C	none
COc1ccccc1NC(=O)N(C)C[C@@H]1OCc2ccccc2-c2c(n(C)c3ccccc23)C(=O)N([C@H](C)CO)C[C@@H]1C	none
COCCn1c(C)cc(C(=O)COC(=O)c2ccc(-n3nc(C)cc3C)cc2)c1C	none
N#C[C@H]1[C@H](c2ccc(C#Cc3ccc(F)cc3)cc2)[C@H](CO)N1C(=O)C1CCCC1	none
